In the supplement of paper PMC6555819:

What was measured:
Assay in all cases: PBM binding z-score (relative to random genomic background probes); higher = stronger binding; sequences stand for … in GC…GCGATTGACAGCGTAGAATGAAGG
[1] = test system: PPARg:RXRa DBDmut IVT, anti-RXR (DBD mutation: RXRa K156A/R161A, NR concentration 270 nM, RXRa partner concentration 90 nM)
How it was run: (§1)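 Ligand-free nuclear receptor dimers were applied to custom Agilent 4×180K protein-binding microarrays whose double-stranded probes carried direct-repeat seeds, single-nucleotide variants, half-site ablations and random human genomic background sequences in 34-nt variable regions. Incubation lasted 1 h. Binding z-scores were computed against the random background probes from regression-normalized fluorescence.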

[2] = test system: PPARg:RXRa IVT, anti-PPARg (NR concentration 270 nM, RXRa partner concentration 90 nM)
How it was run: as §1

[3] = test system: PPARg DBDmut:RXRa IVT, anti-PPARg (DBD mutation: PPARg1 K132A/R137A, NR concentration 270 nM, RXRa partner concentration 90 nM)
How it was run: as §1

[4] = test system: PPARg DBDmut IVT, anti-PPARg (DBD mutation: PPARg1 K132A/R137A, NR concentration 270 nM)
How it was run: as §1

[5] = test system: PPARg homodimer (NR concentration 180 nM)
How it was run: as §1

[6] = test system: PXR:RXRa (NR concentration 270 nM, RXRa partner concentration 90 nM)
How it was run: as §1

[7] = test system: PXR homodimer (NR concentration 270 nM)
How it was run: as §1

[8] = test system: RARa:RXR (NR concentration 270 nM, RXRa partner concentration 90 nM)
How it was run: as §1

[9] = test system: RARa homodimer (NR concentration 270 nM)
How it was run: as §1

[10] = test system: RARb:RXRa (NR concentration 270 nM, RXRa partner concentration 90 nM)
How it was run: as §1

[11] = test system: RARb homodimer (NR concentration 270 nM)
How it was run: as §1

[12] = test system: RARg:RXRa (NR concentration 270 nM, RXRa partner concentration 90 nM)
How it was run: as §1

[13] = test system: RARg homodimer (NR concentration 270 nM)
How it was run: as §1

[14] = test system: RXRa DBDmut IVT, anti-RXR (DBD mutation: RXRa K156A/R161A, NR concentration 90 nM)
How it was run: as §1

[15] = test system: RXRa homodimer (NR concentration 180 nM)
How it was run: as §1

[16] = test system: THRa:RXRa (NR concentration 90 nM, RXRa partner concentration 90 nM)
How it was run: as §1

[17] = test system: THRa homodimer (NR concentration 90 nM)
How it was run: as §1

[18] = test system: VDR homodimer (NR concentration 270 nM)
How it was run: as §1

Sequence	PBM binding z-score [1]	PBM binding z-score [2]	PBM binding z-score [3]	PBM binding z-score [4]	PBM binding z-score [5]	PBM binding z-score [6]	PBM binding z-score [7]	PBM binding z-score [8]	PBM binding z-score [9]	PBM binding z-score [10]	PBM binding z-score [11]	PBM binding z-score [12]	PBM binding z-score [13]	PBM binding z-score [14]	PBM binding z-score [15]	PBM binding z-score [16]	PBM binding z-score [17]	PBM binding z-score [18]
TTACCTAGGTGAAAGGTCGTTGATGCACGCCTTG	5.23	6.14	1.6	0.889	1.73	3.69	0.261	4.82	-0.203	2.38	2.24	3.56	1.38	0.705	4.66	3.15	0.624	1.19
ATCGAAAGGTCGACGGGGTGAGTATACACCGTTT	0.683	2.19	1.15	0.814	2.18	3.64	1.33	4.46	0.456	3.98	3.14	4.6	4.63	1.61	5.07	3.57	0.568	1.7
GATACAGGGTCAGCTAGAGGCCAGAGAATGGAAA	1.5	2.31	0.246	-1.1	2.84	3.34	0.000802	4.73	0.734	4.34	3.39	6.83	5.12	1.73	4.78	3.35	0.483	0.71
ATATGTAGGTTACATCCGGGTCACTCAGGCTATG	7.65	7.47	3.76	3.51	2.34	3.29	1.26	3.74	0.95	2.41	3.14	3.8	2.2	0.745	3.03	3.94	2.97	2.29
CAAACTAGGTCGCAGAGGTCAAAGTCCGTGCGTA	6.57	7.05	2.76	1.62	3.69	6.55	7.19	7.01	1.48	4.5	4.96	6.18	5.62	2.9	6.96	4.19	1.67	5.86
CGAACTAGGTCATTGATAGGACAGTGAATAGTAA	7.92	8.26	4.2	1.01	1.71	1.43	0.351	1.93	0.346	3.4	2.83	4.58	4.22	2.29	2.34	2.61	0.97	1.35
CCTAGTAGGCCAATCTGGGTCACTCAAGGCTTGA	6.2	6.35	0.0197	-0.994	0.502	1.07	-0.356	1.39	-0.858	1.78	2.52	1.43	1.67	-0.0412	0.813	3.89	0.525	-0.107
AATACAGGGTCATCGTTGGCCAGAGTACGCACAG	2.72	4.4	1.78	2.43	2.34	4.57	0.72	5.31	1.34	4.37	3.58	5.68	5.14	3.53	6.56	3.95	1.53	3.86
TCGAGTAGGTTATGGGCATTCAGAATGGCGTCGA	1.95	1.36	-0.529	-0.999	0.0273	-0.316	-0.754	-0.148	-0.374	0.453	-0.0176	-0.0222	-0.106	-0.148	0.459	-0.261	-0.66	-0.437
GATACACGGTCAGCTAGAGGCCAGAGTATGGAAA	-0.219	0.135	-0.178	-0.554	0.453	-0.394	-0.5	0.205	-0.0449	2.51	1.9	2.39	2.33	-0.51	0.403	0.349	-0.599	-0.244
TCTTGTAGACCAACAGGAGGTTAAGAAAGATCGA	1.42	0.757	-0.365	0.137	-0.0799	0.757	0.175	0.783	-0.189	0.416	0.694	0.411	0.151	0.322	0.799	0.789	-0.614	-0.388
GCGTGTAGATCAAGGTTAAGAAAGACTAAGCTAA	-0.0954	0.359	-0.293	-0.542	0.178	0.409	0.176	1.16	-0.389	0.791	0.225	0.354	0.289	-0.253	0.772	1.54	-0.256	-0.286
AGAACGAGGGCACGCTGAGTTGAAAGCAGAGTAG	3.49	3.67	0.808	0.246	0.111	1.36	-0.00968	1.1	-0.124	2.51	1.16	2.34	2.15	2	1.46	2.13	-0.233	0.663
TAACCTAGGTCATTGGGCCAGTATAGTACGCATC	4.7	5.03	1.2	0.368	1.68	2.09	0.379	2.92	0.714	3.88	3.46	4.58	4.75	2.44	3.95	3.19	1.52	2.14
GGAACGAGGGCAAGTTGAAAGCAGAGTTTGATGG	3.88	2.91	-0.0232	-0.635	0.201	0.652	0.377	0.519	-0.328	2.53	1.57	1.12	1.98	2.41	0.747	1.12	0.0724	1.92
